Laboratory results from PubChem BioAssay AID1159580 (chemical genetic matrix, 2015).
Screen size: about 5,500 compounds; about 2,000 (36%) were called active. About 18% were inconclusive and are not listed. Cut-off read from the data, not from the text of the source: active = normalized growth mostly below about 0.91 (no sharp cut-off); inconclusive = no clear call, values can overlap the other calls; inactive = mostly above about 0.92. Some of the results follow.

Assay: chemical genetic growth profiling, strain panel (AID 1159580);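 note: tested at 20 µM; growth read once vehicle control cultures reached saturation at 30 °C; 1 = growth at the plate median or of vehicle wells; lower values mean less growth of the strain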
Conditions: S. cerevisiae deletion strains, growth OD

Measured: normalized growth

CCOCN(C(=O)CCl)c1c(C)cccc1CC
inactive: locus YAL013W, strain DEP1, active compounds read low 0.995 | locus YAL021C, strain ccr4, active compounds read low 0.988 | locus YAL026C, strain drs2, active compounds read low 0.998 | locus YAL030W, strain snc1, active compounds read low 0.992 | locus YBL061C, strain skt5, active compounds read low 0.994 | locus YBR009C, strain hhf1, active compounds read low 0.994 | locus YBR021W, strain FUR4, active compounds read low 1.01 | locus YBR023C, strain chs3, active compounds read low 0.98 | locus YBR171W, strain sec66, active compounds read low 0.971 | locus YBR229C, strain ROT2, active compounds read low 0.992 | locus YBR231C, strain swc5, active compounds read low 0.989 | locus YBR279W, strain paf1, active compounds read low 0.999 | locus YCL011C, strain gbp2, active compounds read low 0.998 | locus YCL016C, strain dcc1, active compounds read low 0.991 | locus YCL029C, strain bik1, active compounds read low 0.976 | locus YCL061C, strain MRC1, active compounds read low 0.98 | locus YCL069W, strain vba3, active compounds read low 0.992 | locus YCR088W, strain abp1, active compounds read low 0.984 | locus YDL005C, strain med2, active compounds read low 0.982 | locus YDL035C, strain GPR1, active compounds read low 0.99 | locus YDL040C, strain nat1, active compounds read low 1 | locus YDL074C, strain BRE1, active compounds read low 1.03 | locus YDL101C, strain DUN1, active compounds read low 0.983 | locus YDL134C, strain PPH21, active compounds read low 0.995 | locus YDL185W, strain tfp1, active compounds read low 0.967 | locus YDL192W, strain arf1, active compounds read low 0.979 | locus YDR001C, strain nth1, active compounds read low 0.991 | locus YDR069C, strain doa4, active compounds read low 0.987 | locus YDR101C, strain arx1, active compounds read low 0.98 | locus YDR137W, strain rgp1, active compounds read low 0.975 | locus YDR150W, strain NUM1, active compounds read low 0.954 | locus YDR159W, strain sac3, active compounds read low 0.959 | locus YDR162C, strain NBP2, active compounds read low 1 | locus YDR195W, strain ref2 0.982 | locus YDR297W, strain sur2, active compounds read low 0.986 | locus YDR318W, strain mcm21, active compounds read low 0.985 | locus YDR334W, strain swr1, active compounds read low 0.986 | locus YDR335W, strain msn5, active compounds read low 0.998 | locus YDR388W, active compounds read low 0.978 | locus YDR392W, strain spt3, active compounds read low 0.975 | locus YDR502C, strain sam2, active compounds read low 0.974 | locus YEL003W, strain gim4, active compounds read low 0.996 | locus YEL037C, strain rad23, active compounds read low 0.994 | locus YEL061C, strain CIN8 (second series), active compounds read low 0.994 | locus YEL061C, strain CIN8, active compounds read low 0.991 | locus YER015W, strain faa2, active compounds read low 0.993 | locus YER016W, strain bim1, active compounds read low 0.994 | locus YER110C, active compounds read low 0.978 | locus YER111C, strain swi4, active compounds read low 0.997 | locus YER155C, strain BEM2 (second series), active compounds read low 0.972 | locus YER155C, strain BEM2, active compounds read low 0.993 | locus YER167W, strain BCK2, active compounds read low 0.995 | locus YFR010W, strain ubp6, active compounds read low 0.992 | locus YGL078C, strain dbp3, active compounds read low 0.979 | locus YGL086W, strain mad1, active compounds read low 0.983 | locus YGL167C, strain pmr1, active compounds read low 0.985 | locus YGL173C, strain kem1, active compounds read low 0.976 | locus YGL227W, strain vid30, active compounds read low 0.983 | locus YGL240W, strain doc1, active compounds read low 0.985 | locus YGL248W, strain PDE1, active compounds read low 0.981 | locus YGL253W, strain hxk2, active compounds read low 0.981 | locus YGR078C, strain PAC10, active compounds read low 1 | locus YGR135W, strain pre9, active compounds read low 0.982 | locus YGR229C, strain SMI1, active compounds read low 1.01 | locus YGR252W, strain gcn5, active compounds read low 1.04 | locus YHR013C, strain ard1, active compounds read low 0.988 | locus YHR027C, strain rpn1, active compounds read low 0.98 | locus YHR030C, strain SLT2, active compounds read low 0.982 | locus YHR079C, strain IRE1 (second series), active compounds read low 0.979 | locus YHR094C, strain hxt1, active compounds read low 0.968 | locus YHR129C, strain ARP1, active compounds read low 0.963 | locus YHR142W, strain chs7, active compounds read low 1.04 | locus YHR200W, strain rpn10, active compounds read low 0.988 | locus YIL066C, strain RNR3, active compounds read low 0.976 | locus YIL073C, strain SPO22, active compounds read low 0.856 | locus YIL125W, strain kgd1, active compounds read low 0.997 | locus YIR030C, strain dcg1, active compounds read low 0.972 | locus YJL092W, strain hpr5, active compounds read low 0.985 | locus YJL095W, strain BCK1 (second series), active compounds read low 0.996 | locus YJL095W, strain BCK1, active compounds read low 1 | locus YJL115W, strain asf1, active compounds read low 0.976 | locus YJL129C, strain trk1, active compounds read low 1.01 | locus YJL134W, strain LCB3, active compounds read low 0.987 | locus YJL154C, strain vps35, active compounds read low 0.979 | locus YJL164C, strain tpk1, active compounds read low 0.994 | locus YJL166W, strain qcr8, active compounds read low 0.991 | locus YJL168C, strain set2, active compounds read low 0.984 | locus YJL187C, strain SWE1 (second series), active compounds read low 0.979 | locus YJL187C, strain SWE1, active compounds read low 0.988
